In all, about 330,000 compounds went through this assay and about 1,900 (0.58%) were called active. Roughly 4% stayed inconclusive and do not appear here. Cut-off read from the data, not from the text of the source: inconclusive = inhibition above about 70% without an active follow-up result; inactive = below that. A selection follows. Measured potencies and affinities stand elsewhere.
Assay: M. tuberculosis growth inhibition, HTS (AID 449762);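 note: bacterial growth assessed after seven days of incubation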
Conditions: M. tuberculosis H37Rv growth inhibition, 7H9 media; at 25 µM; hits give high values
For `O=[N+]([O-])c1ccc(Nc2ccc(F)cc2)nc1`, the inhibition was -2.27% (inactive).
In the case of `NC(=O)c1ccc(NC(=O)COC(=O)c2cc3c(s2)CCC3)cc1`, the inhibition is reported as 6.74% (inactive).
For `COc1ccc(NC(=O)COC(=O)c2cc3c(s2)CCC3)cc1`, the inhibition was 9.83% (inactive).
With `CCN1CCN(c2nc(C)c3c(n2)CC(C)CC3=O)CC1` (stereo not given) the inhibition was 11.3% (inactive).
In the case of `COC(=O)c1ccc(COc2cc([N+](=O)[O-])cc3cccnc23)cc1`, the inhibition is reported as 3.92% (inactive).
For `COC(=O)c1ccc(COc2cc([N+](=O)[O-])cc3cccnc23)o1`, the inhibition was -2.4% (inactive).
In the case of `O=C(CN1c2ccccc2Sc2ccccc21)N/N=C/c1ccc(Cl)cc1Cl`, the inhibition is reported as 4% (inactive).
In the case of `COc1ccccc1C(=O)NNC(=O)C12CC3CC(CC(C3)C1)C2`, the inhibition is reported as -6.93% (inactive).
With `Cc1cc(C)c2c(CN3CCN(Cc4ccccc4)CC3)cc(=O)oc2c1` the inhibition was 0.88% (inactive).
In the case of `Cc1ccc2c(CN3CCN(Cc4ccccc4)CC3)cc(=O)oc2c1C`, the inhibition is reported as 3.31% (inactive).
With `Fc1ccccc1N1CCN(C(c2ccncc2)c2nnnn2C2CCCC2)CC1` (stereo not given) the inhibition was -0.2% (inactive).
For `O=C(NCCO)c1cccc(S(=O)(=O)N2CCCCC2)c1`, the inhibition was -4.67% (inactive).
For `CC1CC(C)CN(C(=O)CN2C(=O)NC3(CCCCCC3)C2=O)C1` (stereo not given), the inhibition was 6.02% (inactive).
In the case of `N#Cc1c(SCC(=O)OCc2ccccc2)nsc1SCC(=O)OCc1ccccc1`, the inhibition is reported as 14.1% (inactive).
For `COC(=O)CSc1nsc(SCC(=O)OC)c1C#N`, the inhibition was -0.76% (inactive).
In the case of `CC(=O)CSc1nsc(SCC(C)=O)c1C#N`, the inhibition is reported as -3.69% (inactive).
For `CSc1snc(SCC(N)=O)c1C#N`, the inhibition was -0.39% (inactive).
With `CCC(C)N(C(=O)COC(=O)c1nc2nc(C)cc(C)n2n1)C1CCS(=O)(=O)C1` (stereo not given) the inhibition was 5.26% (inactive).
In the case of `CCCOc1ccc(CC2CCC(=O)NC2=O)cc1` (stereo not given), the inhibition is reported as 5.69% (inactive).
For `COc1ccc(CNS(=O)(=O)c2ccc3c(c2)NC(=O)C(C)S3)cc1` (stereo not given), the inhibition was 6.65% (inactive).
In the case of `CCc1c(C)sc(NC(=S)N2CCN(S(C)(=O)=O)CC2)c1C(=O)OC`, the inhibition is reported as 0.54% (inactive).
With `CCc1c(C)sc(NC(=S)N2CC(C)OC(C)C2)c1C(=O)OC` (stereo not given) the inhibition was 3.86% (inactive).
For `CCN(CC(=O)NCc1ccc(Cl)cc1)C(=O)CN1C(=O)NC(C)(c2ccccc2)C1=O` (stereo not given), the inhibition was -3.75% (inactive).
In the case of `CCC(C)NC(=O)c1cn(-c2cccc(OC)c2)c(=O)c2ccccc12` (stereo not given), the inhibition is reported as 4.02% (inactive).
With `CCOC(=O)C(C)NC(=O)c1cn(-c2ccc(OC)cc2)c(=O)c2ccccc12` (stereo not given) the inhibition was 3.17% (inactive).
With `N#C/C(C(N)=O)=C1/SC=C(c2ccccc2)N1c1ccccc1` the inhibition was -6.75% (inactive).
With `NS(=O)(=O)c1ccc(NC(=S)NC(=O)c2ccc(Br)o2)cc1` the inhibition was -3.72% (inactive).
For `Cc1ccc(S(=O)(=O)NC(=O)Nc2ccc(C)cc2C)cc1`, the inhibition was -6.63% (inactive).
With `Cn1c(=O)c2c(ncn2CC(=O)Nc2ccc(N3CCOCC3)cc2)n(C)c1=O` the inhibition was -5.62% (inactive).
For `O=C(O)CN=CC1=C(O)CC(c2ccccc2)CC1=O` (stereo not given), the inhibition was 4.73% (inactive).
With `N/C(Cc1ccc([N+](=O)[O-])cc1)=N\OC(=O)c1ccc([N+](=O)[O-])cc1` the inhibition was 44.8% (inactive).
In the case of `N/C(Cc1ccc(Cl)cc1)=N\OC(=O)c1ccc2ccccc2c1`, the inhibition is reported as 0.18% (inactive).
With `CCCCn1c(N)c(N(CCOC)C(=O)c2cccc(S(=O)(=O)N3CCCCCC3)c2)c(=O)[nH]c1=O` the inhibition was -2.07% (inactive).
In the case of `CC(=O)Oc1ccc(C#C/C=C2\c3ccccc3C(=O)N2c2ccccc2)cc1`, the inhibition is reported as 22.6% (inactive).
For `CC(=O)Oc1cccc(N2C(=O)c3ccccc3C2=O)c1`, the inhibition was -13.4% (inactive).
For `Cc1nc2c(cc1NC(=O)C(C)(C)C)nc(C)n2Cc1ccccc1`, the inhibition was -8.25% (inactive).
For `O=c1cc(-c2ccccc2Cl)oc2cccc(O)c12`, the inhibition was 1.24% (inactive).
With `Nc1ccc2oc(-c3ccccc3Cl)cc(=O)c2c1O` the inhibition was -3.11% (inactive).
With `COc1ccccc1N(CC(=O)NCCSC(C)(C)C)S(C)(=O)=O` the inhibition was 2.68% (inactive).
With `CN1CCN(CC(=O)Nc2c(C(=O)c3ccccc3)oc3ccccc23)CC1` the inhibition was 3.75% (inactive).
For `COc1ccc2oc(C(=O)c3ccccc3)c(NC(=O)CN3CCN(C)CC3)c2c1`, the inhibition was 15.4% (inactive).
In the case of `COC(C[C@@H]1O[C@H]1C(=O)COCc1ccccc1)OC`, the inhibition is reported as -5.79% (inactive).
In the case of `O=C(Cn1ccc([N+](=O)[O-])n1)NCc1cccnc1`, the inhibition is reported as 4.03% (inactive).
In the case of `CCCCSC1(SCCCC)N=C(N)C2(C#N)C(c3ccccc3)NC(C)=CC12C#N` (stereo not given), the inhibition is reported as -0.17% (inactive).
With `CCC(=O)Nc1cccc2ccccc12` the inhibition was -0.62% (inactive).
In the case of `CCCC(=O)Nc1ccccc1NC(=O)CCC`, the inhibition is reported as 0.31% (inactive).
For `COc1ccc(C(=O)N(c2ccc(OC)cc2)S(=O)(=O)c2cccs2)cc1`, the inhibition was 4.22% (inactive).
For `NC(=O)CSc1nc2cc(Cl)ccc2c(=O)n1C1CCCCC1`, the inhibition was -1.2% (inactive).
For `COc1ccc(-c2cc3c(=O)n(CC(=O)NCc4ccccc4OC)ncn3n2)cc1`, the inhibition was -8.29% (inactive).
With `C/C(=N/NC(=O)c1cccs1)c1ccc(N2CCOCC2)cc1` the inhibition was -6.32% (inactive).
With `CC(=O)N1c2ccccc2C(C)(c2ccccc2)CC1(C)C` (stereo not given) the inhibition was -5.59% (inactive).
For `CC1(c2cccc([N+](=O)[O-])c2)CC(C)(C)N(C(=O)c2ccccc2)c2ccccc21` (stereo not given), the inhibition was 1.14% (inactive).
In the case of `Cc1cc(C)c(S(=O)(=O)c2ccccc2C)c(SCC(C)C)n1`, the inhibition is reported as 11% (inactive).
With `Cc1sc2ncn(/N=C/c3ccco3)c(=O)c2c1C` the inhibition was -10.2% (inactive).
For `Cc1ccc(/C=N/n2cnc3sc(-c4ccccc4)cc3c2=O)o1`, the inhibition was 44.5% (inactive).
For `CCCCn1nnnc1SCC(=O)Nc1cccc(C)c1`, the inhibition was 7.62% (inactive).
In the case of `COc1ccc(CCN(C)C(=O)c2ccc(COc3ccccc3)o2)cc1OC`, the inhibition is reported as 2.55% (inactive).
With `CC(O)(CS(=O)(=O)Cc1ccccc1)c1ccccc1Cl` (stereo not given) the inhibition was -7.18% (inactive).
With `Cn1cnnc1SCC(=O)Nc1nc(-c2ccc(F)cc2)cs1` the inhibition was -5.61% (inactive).
In the case of `CCCn1c(N2CCN(CC(=O)Nc3ccc4c(c3)OCCO4)CC2)nc2ccccc21`, the inhibition is reported as -1.09% (inactive).
In the case of `O=C(NCCN1CCOCC1)NC1(C(F)(F)F)Oc2ccc(Cl)cc2O1` (stereo not given), the inhibition is reported as 66.9% (inactive).
For `O=C(Nc1cc(N2CCOCC2)ncn1)NC1(C(F)(F)F)Oc2ccccc2O1`, the inhibition was -1.34% (inactive).
With `CCOC(=O)c1[nH]c2ccc(OCC)cc2c1NC(=O)CN1CCN(c2ccccc2)CC1` the inhibition was -2.46% (inactive).
With `CCOC(=O)c1[nH]c2ccc(F)cc2c1NC(=O)CN1CCc2cc(OC)c(OC)cc2C1` the inhibition was 11.2% (inactive).
For `CNC(=S)N(C)CCc1cc2c(c(OC)c1C=C1C(=O)NC(=O)NC1=O)OCO2`, the inhibition was -4.55% (inactive).
For `C[C@@H](C(=O)Nc1ccc2ccccc2c1)[C@@H]1C[C@@]1(C)[C@@H](NC(=O)c1ccccc1)c1ccccc1`, the inhibition was 27.7% (inactive).
With `Cc1cc(C(=O)N[C@@H](c2ccccc2)[C@]2(C)C[C@H]2[C@@H](C)C(=O)Nc2ccc3ccccc3c2)no1` the inhibition was 49.4% (inactive).
With `Cc1ccc(/C=C/C(=O)N2CCN(S(=O)(=O)c3cccs3)CC2)o1` the inhibition was -4.62% (inactive).
With `Cc1ccc(S(=O)(=O)N2CCN(Cc3nc4sc5c(c4c(=O)[nH]3)CCCC5)CC2)cc1` the inhibition was 1.29% (inactive).
With `Cc1ccc(S(=O)(=O)Oc2ccc(/C=N/NC(=O)c3c(Cl)cnn3C)cc2)cc1` the inhibition was 25.4% (inactive).
In the case of `CC(C)c1ccc(/C=N/NC(=O)c2c(Cl)cnn2C)cc1`, the inhibition is reported as -0.44% (inactive).
In the case of `Fc1ccc(CN2CCN(c3ccc(Cl)cc3)CC2)cc1`, the inhibition is reported as 9.18% (inactive).
With `CCn1c(N)c(C(=O)NCc2cccnc2)sc1=S` the inhibition was -1.76% (inactive).
With `CC(/C=N/n1c(-c2cc(C)[nH]n2)n[nH]c1=S)=C\c1ccccc1` the inhibition was -2.29% (inactive).
For `Cc1cc(-c2n[nH]c(=S)n2/N=C/C(Cl)=C/c2ccccc2)n[nH]1`, the inhibition was 1.35% (inactive).
For `S=c1[nH]nc(C2CCCCC2)n1/N=C/C(Cl)=C\c1ccccc1`, the inhibition was -11% (inactive).
In the case of `S=c1[nH]nc(C2CCCCC2)n1/N=C/c1ccccc1`, the inhibition is reported as 9.46% (inactive).
For `Fc1cccc2sc(Nc3nc4cc5c(cc4s3)OCCO5)nc12`, the inhibition was 45.4% (inactive).
For `Cc1c(Cl)cccc1NC(=S)N(CCN(C)C)C(C)c1ccccn1` (stereo not given), the inhibition was 0.24% (inactive).
For `CCO[C@@H]1OC(C(=O)Nc2ccccc2)=C[C@H](c2ccc3c(c2)OCO3)[C@H]1CCCO`, the inhibition was 13.4% (inactive).
With `COc1cc(NC(=O)COC(=O)c2cc(S(=O)(=O)N3CCCCC3)ccc2Cl)c(C)cc1[N+](=O)[O-]` the inhibition was -2.58% (inactive).
In the case of `CCN1C(=O)[C@H]2[C@@H](c3ccc(-c4ccc(C(C)=O)cc4)cc3)N3CCC[C@@]3(C(=O)OC)[C@H]2C1=O`, the inhibition is reported as 21.2% (inactive).
With `COc1ccc(C2c3[nH]c4ccccc4c3C[C@H]3C(=O)N(C4CCN(Cc5ccccc5)CC4)CC(=O)N23)c(OC)c1` (stereo not given in full) the inhibition was 30.2% (inactive).
For `CCOc1ccc(C2c3[nH]c4ccccc4c3C[C@H]3C(=O)N(C4CC4)CC(=O)N23)cc1OC` (stereo not given in full), the inhibition was 4.59% (inactive).
In the case of `COc1ccc(-c2nc3c(s2)CN(S(C)(=O)=O)CC3)cc1OC`, the inhibition is reported as -6.59% (inactive).
For `Cc1nn(-c2ccccc2)c(Cl)c1C(=O)N(C)CC(=O)Nc1cccc(F)c1`, the inhibition was 0.93% (inactive).
With `CCCn1c(-c2cc(OC)c(OC)c(OC)c2)nc2c1c(=O)[nH]c(=O)n2Cc1ccccc1` the inhibition was -2.63% (inactive).
With `Cc1nn(-c2ccccc2)cc1C(c1c(N)[nH]c(=S)[nH]c1=O)c1c(N)[nH]c(=S)[nH]c1=O` the inhibition was 4.9% (inactive).
With `COc1ccc(NS(=O)(=O)c2ccc3nc(COc4ccc5ccccc5c4)[nH]c3c2)cc1` the inhibition was 0.01% (inactive).
For `COc1ccc(NS(=O)(=O)c2ccc3nc(COc4ccc(C#N)cc4)[nH]c3c2)cc1`, the inhibition was 4.82% (inactive).

Source: PubChem BioAssay AID449762 (Southern Research Specialized Biocontainment Screening …, 2010)
